PubChem BioAssay AID624267 (The Scripps Research Institute Molecular Screening Center, 2012)
Among all 360,000 compounds or so, about 1,400 (0.39%) were called active. For the sample, actives were picked, then their nearest neighbours and some compounds at random. A number with no mark means an inactive call. Cut-off read from the data, not from the text of the source: active = inhibition above about 21%; inactive = the rest.

Biological target: Receptor-interacting serine/threonine-protein kinase 2 (Homo sapiens) (UniProt O43353)
Sequence (O43353 whole entry, looked up): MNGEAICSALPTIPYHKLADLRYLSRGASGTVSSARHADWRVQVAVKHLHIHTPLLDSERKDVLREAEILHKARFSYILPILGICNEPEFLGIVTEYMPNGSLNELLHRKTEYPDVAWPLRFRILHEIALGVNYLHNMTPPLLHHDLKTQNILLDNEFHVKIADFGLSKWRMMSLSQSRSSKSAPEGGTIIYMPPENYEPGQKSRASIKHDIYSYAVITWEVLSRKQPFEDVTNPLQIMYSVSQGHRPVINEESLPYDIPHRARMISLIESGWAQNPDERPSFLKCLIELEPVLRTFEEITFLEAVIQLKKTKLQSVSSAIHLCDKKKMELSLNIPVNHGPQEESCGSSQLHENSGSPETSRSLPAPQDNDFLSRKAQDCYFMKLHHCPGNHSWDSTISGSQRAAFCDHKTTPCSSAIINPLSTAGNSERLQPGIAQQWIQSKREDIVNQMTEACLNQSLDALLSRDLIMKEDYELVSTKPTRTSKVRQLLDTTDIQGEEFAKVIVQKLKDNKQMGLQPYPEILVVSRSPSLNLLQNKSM
Test: NOD2-RIPK2 binding disruptors in cells, primary screen, fluorescence, CHO cells, BLA complementation (AID 624267);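 note: 0% = vehicle only and 100% = reference blocker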
Conditions: CHO BLA complementation NOD2-RIPK2, CCF4 ratio; at 4.98 µM; stronger effect = higher value

| SMILES | inhibition |
| --- | --- |
| COc1ccc(C(C[N+](=O)[O-])n2nc(C)cc2C)cc1 (configuration not stated) | 26.6% (active) |
| CC(C)(C)C1CCC(C(=O)NCC(c2cccs2)N2CCOCC2)CC1 (configuration not stated) | 2.5% |
| CC(=O)N1CCN(S(=O)(=O)c2cccc(C(=O)NC3CCC(C)CC3)c2)CC1 (configuration not stated) | -9.28% |
| O[C@@H]1C[C@H](c2ccccc2)N(Cc2cccs2)C[C@H]1n1cc(C2CC2)nn1 | -9.47% |
| O=C1c2cccc3c([N+](=O)[O-])ccc(c23)C(=O)N1CC1CCCO1 (configuration not stated) | 80.1% (active) |
| Cc1cc(C)n(CC(O)COc2ccc(C(C)(C)C)cc2)n1 (configuration not stated) | -8.7% |
| C[C@H]1CN([C@@H](C)CO)C(=O)c2cc(-c3cccc(F)c3)cnc2O[C@@H]1CN(C)S(C)(=O)=O | 21.8% (active) |
| CC(=O)Oc1ccc(C)cc1N1C(=O)c2ccc(C(=O)O)cc2C1=O | -5.17% |
| CCOc1ccc(C2=CC(c3ccccc3)n3ncnc3N2)cc1 (configuration not stated) | 42.2% (active) |
| Cn1c(SCC(=O)NC2CCCCC2)nnc1-c1ccc(N)cc1 | -8.42% |
| COC(=O)[C@]1(C)CCC[C@@]2(C)C3CC[C@]4(OC(C)=O)C[C@@]3(CCC21)CC4=NO (some centres not stated) | 6.55% |
| COc1ccc(C)cc1NC(=O)CCS(=O)(=O)c1cccc2nonc12 | 4.16% |
| CC(=O)Oc1cccc(N2C(=O)CC(Nc3ccc(N4CCOCC4)cc3)C2=O)c1 (configuration not stated) | -13.9% |
| CCc1cccc(C)c1NS(=O)(=O)c1c(C)nc2sccn2c1=O | 6.35% |
| CCCCn1nnnc1C1(C)CCC(=O)N1Cc1ccc(OC)c(OC)c1 (configuration not stated) | -13.3% |
| COc1ccc(-c2cc(C(F)(F)F)nc(S(C)(=O)=O)n2)cc1OC | 36.7% (active) |
| Cn1c(SCC(=O)C(C)(C)C)nnc1-c1ccccn1 | 2.6% |
| C[C@@H](NC(=O)c1nc[nH]c1C(=O)N1CCN(C(=O)OC(C)(C)C)CC1)c1ccccc1 | 1.84% |
| COCCCN(C(=S)Nc1c(C)cc(C)cc1C)C(C)c1ccncc1 (configuration not stated) | -3.93% |
| CNC(=S)N/N=C/c1ccc(OCc2ccccc2)c(Br)c1 | 33.9% (active) |
| O=S(=O)(Nc1ccccn1)c1cccc(S(=O)(=O)c2ccc(Cl)cc2)c1 | -8.24% |
| N#Cc1cccc(NC(=O)COC(=O)c2ccccc2C(=O)c2ccc(Cl)c([N+](=O)[O-])c2)c1 | 39.9% (active) |

| SMILES | inhibition |
| --- | --- |
| COCCCNC(=S)N1CCCC(c2nc3cc(C)c(C)cc3[nH]2)C1 (configuration not stated) | -3.68% |
| COc1ccc(C(CNC(=O)COc2ccc([N+](=O)[O-])cc2)N2CCCCC2)cc1 (configuration not stated) | 0.77% |
| CCc1nc2ccc(C(=O)NCc3ccc(OC)cc3)cn2c1N(CC)Cc1cccc(Br)c1 | 6.44% |
| COc1cc(C(O)c2nc(-c3cccc(C(=O)O)c3)cs2)ccc1F (configuration not stated) | -2.31% |
| NS(=O)(=O)c1cccc(NC(=O)COC(=O)c2cc([N+](=O)[O-])ccc2N2CCCC2)c1 | -11.1% |
| O=[N+]([O-])c1ccc(N/N=C/c2ccccc2)cc1 | 24.8% (active) |
| CN(C)CCCO/N=C(\c1ccccc1)c1ccncc1 | -6.88% |
| Cc1cccc(CS(=O)(=O)c2ncc(Cl)c(C(=O)Nc3ccc(F)cc3)n2)c1 | 95.7% (active) |
| O=S(=O)(c1ccccc1)N(Cc1cccc(F)c1)c1ccccc1 | -10.2% |
| O=C(COc1ccccc1Cl)Nc1ccc(C(=O)c2ccc(C(=O)O)cc2)cc1 | 2.32% |
| COc1ccc(-c2nc3n(c2Br)CCC3)cc1 | -7.99% |
| C=CCNC(=O)COC(=O)c1ccccc1C(=O)N(C)C1CCCCC1 | -6.21% |
| COc1ccc(CCNS(=O)(=O)c2ccc(F)cc2)cc1OC | -9.46% |
| CCCCC(CC(C)O)c1n[nH]c(=S)n1-c1ccccc1 (configuration not stated) | -17.4% |
| COc1ccc(CCNC(=O)CCc2cn(C)c3ccccc23)c(OC)c1 | 3.29% |
| CCOC(=O)C1=C(c2ccccc2)NC(=O)NC1c1cc(OCC)c(O)c([N+](=O)[O-])c1 (configuration not stated) | 6.34% |
| O=C1CC(C(F)(F)C(F)(F)C(F)(F)C(F)(F)F)=Nc2ccccc2N1 | 24.9% (active) |
| COc1ccccc1C(=O)NC(CCSC)C(=O)N1CCN(C/C=C/c2ccccc2)CC1 (configuration not stated) | 0.75% |
| Cc1ccsc1-c1cc(C(=O)O)c2c(ccc3ccccc32)n1 | 0.09% |
| CN1CCN(S(=O)(=O)c2cccc(C(=O)N3CCc4ccccc43)c2)CC1 | 2.86% |
| Cc1cc(C)n2nc(C(=O)OCC(=O)N(CCC#N)c3ccc(F)cc3)nc2n1 | 5.67% |
| Cc1ccc(C(=O)N2CCC(n3nccc3NC(=O)Nc3cccc(F)c3)CC2)cn1 | -2.88% |

| SMILES | inhibition |
| --- | --- |
| CCN(C(=O)COC(=O)C1CCN(S(=O)(=O)c2ccc(C)c(C)c2)CC1)C1CCS(=O)(=O)C1 (configuration not stated) | -0.71% |
| CCOC(=O)C1=C(C)NC2=C(C(=O)CC(C)(C)C2)C1c1ccsc1 (configuration not stated) | 2.36% |
| CC(=O)Nc1cccc(Nc2ccc(C#N)cc2)c1 | 3.65% |
| O=C(N[C@@H](Cc1ccccc1)C(=O)OCc1ccccc1)c1nc[nH]c1C(=O)N[C@@H](Cc1ccccc1)C(=O)OCc1ccccc1 | -4.2% |
| CCOc1ccc(S(=O)(=O)NCc2ccc3c(c2)OCO3)cc1C | -3.55% |
| O=C(c1ccc(O)cc1)c1ccc(C(=O)O)c(C(=O)O)c1 | 7.45% |
| OC(CN=c1sc2ccccc2n1CC(O)COc1ccccc1)COc1ccccc1 (configuration not stated) | -11.1% |
| CC(C)CC(=O)N=C1SC2CS(=O)(=O)CC2N1CCc1ccccc1 (configuration not stated) | -9.18% |
| O=C(Cn1nc(C(=O)O)c2ccccc2c1=O)Nc1ccc(F)cc1 | -5.34% |
| O=C1C(=O)N(c2ccccc2)c2ccccc21 | 9.77% |
| CC(=O)Nc1ccc(CNc2nc(NCCN(C)C)nc3cc(-c4ccccc4)sc23)cc1 | 11.1% |
| O=C(CN1C(=O)NC2(CCCCCC2)C1=O)NCc1cccs1 | 5.08% |
| CN1CCN(/N=C/c2ccc(C#N)cc2)CC1 | -13.1% |
| CCC1Sc2ccc(S(=O)(=O)CCC(=O)NCc3cccs3)cc2NC1=O (configuration not stated) | -15.1% |
| CCCCN(CCCC)CCCNC(=O)CN1C(=O)COc2ccc(S(=O)(=O)N3CCC(C)CC3)cc21 | -2.68% |
| O=C(O)/C=C/C(=O)NNc1ccc([N+](=O)[O-])cc1 | -11.2% |
| CC(=O)Nc1ccc(NC(=O)C(C)OC(=O)c2ccccc2C(=O)c2ccc(Cl)c([N+](=O)[O-])c2)cc1 (configuration not stated) | 3.48% |
| Cc1ccc(NS(=O)(=O)c2ccc(C(=O)NCCCN3CCOCC3)cc2)cc1 | -3.35% |
| COc1cc2[nH]c(O)c(C=O)c2cc1OC | -11.7% |
| Nc1ncnc2c1ncn2[C@@H]1O[C@H](C(=O)NS(=O)(=O)c2c(Cl)nc3sccn23)[C@@H](O)[C@H]1O | -5.91% |
| O=[N+]([O-])c1cc(S(=O)(=O)NCCc2ccccn2)ccc1Cl | 5.34% |
| NC(=O)NC(=O)C(OC(=O)CCNS(=O)(=O)c1ccccc1)c1ccccc1 (configuration not stated) | -7.31% |

| SMILES | inhibition |
| --- | --- |
| COc1cccc(-c2cnc(C(O)c3ccccc3OC)[nH]2)c1 (configuration not stated) | -4.35% |
| COc1cccc(C(=O)OCc2cc(=O)oc3c(C)c(C)ccc23)c1OC | -0.79% |
| Cc1cccc2sc(N(CCCN(C)C)C(=O)CCS(=O)(=O)c3ccccc3)nc12 | 24.6% (active) |
| O=C(/C=C(O)/C=C/c1ccc(O)cc1)/C=C/c1ccc(O)cc1 | 56.9% (active) |
| O=C1C(=O)N(CC2COc3ccccc3O2)c2ccccc21 (configuration not stated) | 22.5% (active) |
| O=C(/C=C/c1ccc(N2CCOCC2)cc1)c1ccccc1 | 30.6% (active) |
| O=C(O)CC(Cc1ccccc1)C(=O)Nc1ccc([N+](=O)[O-])cc1 (configuration not stated) | -1.04% |
| Cc1cccc(N2Cc3ccccc3C2=NC(=O)c2ccc(Cl)nc2)c1 | 1.35% |
| CC(C)Oc1ccc(C2NC(=O)NC2=O)cc1 (configuration not stated) | -8.11% |
| [O-][n+]1onc2c1CCc1[nH]c(-c3ccccc3)nc1-2 | -6.67% |
| CCCc1ccc(-c2csc(NC(=O)Cc3cccs3)n2)cc1 | 21.1% (active) |
| COc1ccc(OC)c(C(C)NC(=S)Nc2ccc(S(=O)(=O)Nc3ncccn3)cc2)c1 (configuration not stated) | 2.38% |
| O=C(/C=C/Sc1ncn[nH]1)c1ccc(Cl)cc1 | 21.3% (active) |
| COc1ccc(C2CC(c3cccs3)=NN2c2nc(C)c(C(C)=O)s2)cc1OC (configuration not stated) | 6.76% |
| COC(=O)c1ccccc1N=NNc1ccc([N+](=O)[O-])cc1 | 2.92% |
| COc1ccccc1C(=O)Nc1nc2nc(-c3ccccc3)cc(=O)n2[nH]1 | -2.48% |
| O=C(O)CCS(=O)(=O)c1ccc(-c2ccccc2)cc1 | -5.35% |
| O=C(CN1CCCCC1)N1c2ccccc2Sc2ccc(C(F)(F)F)cc21 | 1.57% |
| COc1cc(/C=N/NC(=O)Nc2ccccc2)ccc1OCCOc1ccccc1C | 9.59% |
| Cc1cc2oc3ccc(NCCC4CCCN4C)cc3c(=O)c2cc1C (configuration not stated) | 41.2% (active) |
| Cc1ccc(C(=O)N/N=C/c2sc(=O)n(Cc3cccc(C(=O)O)c3)c2Cl)cc1 | -4.49% |
